Only some compounds are listed: those with a hit (about 3.2% of all), similar ones and a draw of the others.
rCAG RNA binder = binders of r(CAG) RNA repeats, primary screen, biochemical, fluorescence; r(CAG) RNA repeat, TO-PRO-1 dye displacement fluorescence; inhibition, % at 3 µM; actives 1.3% (n = 370,000);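 active = inhibition above the plate cutoff, the mean of all test compounds on that plate plus 3 SD, cut at about 35% in these data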;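 note: 0% = DMSO alone and 100% = 100 µM mitoxantrone as full dye displacement; higher means more dye released from RNA so lower well fluorescence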
DSG3 Ab inh = inhibitors of pemphigus antibody binding to DSG3, primary screen, biochemical, bead-based, flow cytometry, scFv-GFP; DSG3-coupled beads, scFv-anti-DSG3-GFP binding; stronger effect = lower value; binding (percent of control), % at 10 µM; actives 0.48% (n = 310,000);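 active = binding more than 3 SD below its plate's average and above zero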;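 note: hits lower antibody fragment binding to DSG3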
Target sequence (P32926 whole entry, looked up, the tested form may be a part): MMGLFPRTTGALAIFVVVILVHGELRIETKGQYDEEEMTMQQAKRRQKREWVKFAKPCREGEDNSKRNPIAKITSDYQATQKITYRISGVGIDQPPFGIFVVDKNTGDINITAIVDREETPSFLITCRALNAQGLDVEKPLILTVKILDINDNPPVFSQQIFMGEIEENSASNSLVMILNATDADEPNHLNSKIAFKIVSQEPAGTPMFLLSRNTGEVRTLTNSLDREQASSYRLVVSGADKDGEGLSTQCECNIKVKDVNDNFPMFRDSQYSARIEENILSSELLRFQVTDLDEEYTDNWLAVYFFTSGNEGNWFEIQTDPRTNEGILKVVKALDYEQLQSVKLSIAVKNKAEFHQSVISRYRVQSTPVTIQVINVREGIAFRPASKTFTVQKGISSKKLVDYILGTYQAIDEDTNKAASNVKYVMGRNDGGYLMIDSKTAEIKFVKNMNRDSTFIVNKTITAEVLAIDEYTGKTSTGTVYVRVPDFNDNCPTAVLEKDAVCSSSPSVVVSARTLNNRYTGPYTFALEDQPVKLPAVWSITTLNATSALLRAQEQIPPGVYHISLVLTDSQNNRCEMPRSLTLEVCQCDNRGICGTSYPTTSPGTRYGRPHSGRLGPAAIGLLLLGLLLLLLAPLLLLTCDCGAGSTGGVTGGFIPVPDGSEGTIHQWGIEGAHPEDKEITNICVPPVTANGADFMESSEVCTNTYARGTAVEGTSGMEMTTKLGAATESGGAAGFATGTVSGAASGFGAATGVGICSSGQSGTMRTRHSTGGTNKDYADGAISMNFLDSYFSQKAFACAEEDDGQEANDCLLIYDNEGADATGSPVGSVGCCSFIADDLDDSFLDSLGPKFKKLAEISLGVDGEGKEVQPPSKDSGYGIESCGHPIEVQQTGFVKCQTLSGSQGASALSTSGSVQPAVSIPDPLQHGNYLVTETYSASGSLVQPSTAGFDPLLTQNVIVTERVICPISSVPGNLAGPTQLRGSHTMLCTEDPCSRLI
MsrA inh = bovine MsrA enzyme inhibitors, primary screen, biochemical, absorbance, HTS; purified bovine MsrA, absorbance read-out; inhibition, % at 15.5 µM; actives 0.75% (n = 360,000); AID 651718, 2012;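 note: 0% = vehicle wells with enzyme and 100% = reference inhibitor wells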
MsrA act = bovine MsrA enzyme activators, primary screen, biochemical, absorbance, HTS. Methionine sulfoxide reductase A (Bos taurus). activation, % at 10.6 µM. AID 602163, 2012. purified bovine MsrA, absorbance read-out. actives 0.3% (n = 360,000); in the data active = activation above about 7.5%;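 note: 0% = vehicle and 100% = reference activator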
DAGLB inhibitor = DAGLB lipase inhibitors, primary screen, biochemical, fluorescence, HTS; actives 0.059% (n = 340,000); HEK293T DAGLB membrane lysate, EnzChek fluorogenic substrate; AID 504411, 2011; inhibition, % at 5.17 µM; in the data active = inhibition above about 34%;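 note: 0% = enzyme with vehicle and 100% = wells lacking enzyme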
NadD block = inhibitors of S. aureus NadD, primary screen, biochemical, colorimetric, uHTS; Nicotinate-nucleotide adenylyltransferase NadD (Staphylococcus aureus N315); purified NadD enzyme, colorimetric absorbance read-out; inhibition, % at 20 µM; actives 0.78% (n = 360,000); AID 602399, 2012; in the data active = inhibition above about 26%
NadD inh conf = inhibitors of S. aureus NadD, confirmation, biochemical, colorimetric, single concentration. shares compounds with NadD block. actives 13% (n = 2,000). inhibition, % at 20 µM. purified S. aureus NadD, colorimetric enzyme assay; in the data active = inhibition mostly above about 42%, no sharp cut-off; inactive = mostly below about 42%
MsrA inh confirm = bovine MsrA inhibitors, retest, confirmation, biochemical, absorbance, HTS; shares compounds with MsrA inh; purified bovine MsrA, absorbance read-out; inhibition, % at 15.5 µM; actives 41% (n = 2,300);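 note: coupled to thioredoxin reductase with NADPH and selenocystamine and DMSO as substrate; 0% = vehicle only and 100% = full effect of reference inhibitor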
* = called active by the depositor; . = no result given. Cut-off read from the data, not from the text of the source, unless noted: active = inhibition above about 4.5%; inactive = the rest.

SMILES | rCAG RNA binder | DSG3 Ab inh | MsrA inh | MsrA act | DAGLB inhibitor | NadD block | NadD inh conf | others
CCc1nnc(NC(=O)c2cccc(OC)c2)s1 | -2.2 | 95.6 | 0.8 | -3.5 | 1.9 | -0.8 | .
O=C(N=Nc1c(O)[nH]c2ccc([N+](=O)[O-])cc12)c1ccccc1Cl | 1.2 | 96.7 | 1.2 | -2.8 | 5.3 | -3.0 | .
Cc1ccc(/C=C/c2nc3sc(C(=O)O)c(C)c3c(=O)[nH]2)cc1[N+](=O)[O-] | 14.4 | 95.4 | 2.4 | -2.0 | 2.0 | 35.8* | 0.8
COc1ccccc1NS(=O)(=O)c1cccc(C(=O)N/N=C/c2cn(-c3ccccc3)nc2-c2ccccc2)c1 | 14.8 | 115.6 | 6.1* | -5.7 | -9.9 | 32.6* | 25.1 | MsrA inh confirm=3.6
Cc1ccc(CN2CCCCC(NC(=O)c3ccccc3C)C2=O)cc1 (stereo not drawn) | 0.5 | . | . | . | . | . | .
CC(C)C[C@H]1CN([C@@H](Cc2ccccc2)CN2CCC[C@H]2CN2C(=O)C(=O)NC[C@@H]2Cc2ccc(O)cc2)C(=O)C(=O)N1CC1CCCCCC1 | 10.7 | . | 2.8 | -2.6 | . | 36.4* | 38.2
CC(C)c1ccc(NC(=O)C2Cc3c(-c4ccco4)ccnc3O2)cc1 (stereo not drawn) | 8.5 | . | 0.9 | -2.6 | . | -1.3 | .
COc1cc(NCCCCCCN)c2ncccc2c1OC | 7.0 | 66.2 | -1.3 | 5.6 | -1.1 | 51.2* | 22.5
COc1cc2c(cc1OC)C(c1ccc([N+](=O)[O-])cc1)NCC2 (stereo not drawn) | -1.0 | 118.8 | 1.1 | -3.3 | -2.1 | -2.0 | .
N#CC1=C2SCN(Cc3ccco3)CN2C(=O)CC1c1cccc2ccccc12 (stereo not drawn) | 37.3* | . | -1.1 | 1.7 | 5.2 | 31.3* | 9.1
CC[C@H](C)Cc1cn([C@@H](CCCN=C(N)N)C(=O)NCCCCCCCCCCC(=O)N2CCNCC2)nn1 | 8.4 | 106.3 | -1.5 | -6.5 | 0.4 | -4.4 | .
CCOc1cc2c3c(c1)C(C)=CC(C)(C)N3C(=O)C2=O | -1.9 | 97.0 | 0.5 | 0.6 | 7.9 | -6.2 | .
COc1ccccc1/C=N/NC(=O)c1ccc(CN2C(=O)c3cccc4cccc2c34)cc1 | 22.4 | 65.3* | 0.1 | -1.3 | -2.3 | 35.4* | 11.6
C[C@H](O)C#Cc1cnc2c(c1)C(=O)N([C@H](C)CO)C[C@@H](C)[C@@H](CN(C)Cc1ccc(-c3ccccc3)cc1)O2 | 2.6 | 106.7 | 0.1 | -2.9 | -2.8 | 4.7 | .
CC(=O)NC(C)C(=O)N1CCCC1C(=O)N1CCCC1C(=O)NC(C)C(=O)NC1C(=O)NC(CC(C)C)C(=O)NC2CCCCNC(=O)CCC(C(=O)NC(Cc3ccc(O)cc3)C(=O)O)NC(=O)C3CCC(=O)OCC(NC(=O)C4CCCN4C(=O)C(Cc4c[nH]c5ccccc45)NC2=O)C(=O)NC(CC(=O)OC1C)C(=O)NC(Cc1c[nH]c2ccccc12)C(=O)N3 (stereo not drawn) | 17.8 | . | . | . | . | . | .
Cc1ccc2nc(/N=C(\N)NC(=O)N3c4ccccc4Sc4ccccc43)nc(C)c2c1 | 6.0 | 93.2 | -0.1 | -3.2 | 1.2 | 31.0* | 5.5
Cn1c2ccccc2c2cc([N+](=O)[O-])ccc21 | 11.4 | . | -0.5 | -4.3 | 0.3 | -5.0 | .
NC(=O)[C@H]1CC2(CC(c3cccc(NC(=O)CC(c4ccccc4)c4ccccc4)c3)=NO2)CN1C(=O)CC(c1ccccc1)c1ccccc1 (stereo partly drawn) | 14.4 | 99.8 | 0.1 | -5.7 | 1.7 | 41.7* | 18.8
O=C(NCc1nc2ccccc2[nH]1)C1=C[C@@H](c2csc3ccccc23)C[C@@H](OCc2ccc(CO)cc2)O1 | 14.4 | 104.4 | 2.7 | -2.9 | 0.4 | 34.3* | 38.6

High-throughput results as filed in PubChem BioAssay.
